According to PubChem BioAssay AID1851 (National Center for Advancing Translational Sciences (NCATS), 2009):
About 5,700 (36%) of roughly 16,000 compounds were called active. Not shown: some 24% with an inconclusive outcome. Some of the results follow. Unmarked numbers belong to inactive results. Calls follow the shape of the dose curve; as a rule, active = well fitted curve in the direction sought with a large enough effect; inconclusive = small, poorly fitted or top-dose-only effect, or effect the other way; inactive = no such curve, though single readings can be large or run the other way.

The molecules below were run against Cytochrome P450 1A2 (Homo sapiens) (UniProt P05177) (assay: Cytochrome panel assay with activity outcomes). Details: recombinant CYP, pro-luciferin dealkylation, luminescence, p450-cyp1a2; series mostly up to 57.1 µM; activity, negative = inhibition: at the top concentration.
% is scaled to controls: 0 for no effect and ±100 for the full control effect.

Chain of Cytochrome P450 1A2 (Homo sapiens) (P05177 whole entry, looked up): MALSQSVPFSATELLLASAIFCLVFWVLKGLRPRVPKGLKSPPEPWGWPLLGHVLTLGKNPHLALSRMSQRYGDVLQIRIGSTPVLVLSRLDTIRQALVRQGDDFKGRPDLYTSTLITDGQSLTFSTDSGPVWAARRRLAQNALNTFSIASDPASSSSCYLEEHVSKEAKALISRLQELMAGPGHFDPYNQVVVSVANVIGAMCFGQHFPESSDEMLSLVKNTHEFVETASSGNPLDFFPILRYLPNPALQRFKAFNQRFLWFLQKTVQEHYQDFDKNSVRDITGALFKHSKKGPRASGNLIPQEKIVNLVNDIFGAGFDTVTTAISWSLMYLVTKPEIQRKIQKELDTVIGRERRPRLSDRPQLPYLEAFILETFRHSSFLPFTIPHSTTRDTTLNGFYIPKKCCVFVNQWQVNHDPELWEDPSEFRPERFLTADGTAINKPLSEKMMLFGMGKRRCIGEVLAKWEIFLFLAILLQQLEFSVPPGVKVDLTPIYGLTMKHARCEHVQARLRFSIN

Row | SMILES | activity, negative = inhibition | AC50
1 | COc1ccc(O[C@H]2C=C[C@@H](c3ccccc3)O[C@H]2COC(=O)N2CCCCC2)cc1 | -4.44% [at 11.4 µM] | –
2 | O=C(CSc1nc2ccccc2c2ccccc12)c1ccccc1 | – | 0.251 µM (active)
3 | COc1ccccc1-c1cncnc1NCc1ccccc1 | – | 12.6 µM (active)
4 | N=c1nc(N)nc(N)n1-c1ccc(S(N)(=O)=O)cc1 | -3.8% [at 2.29 µM] | –
5 | O=C(O)C1C2C=CC3(CN(Cc4ccccn4)C(=O)C13)O2 (stereo not given) | -1.4% | –
6 | CCc1cccc2c(C=C(C#N)C#N)cn(CC(=O)N3CCCCC3)c12 | -14.5% | –
7 | CCOc1ccc(C(=O)Nc2cnn(Cc3ccc(Cl)c(Cl)c3)c2)cc1 | – | 10 µM (active)
8 | CN(Cc1ccco1)c1ccnc(-c2cccc(NS(C)(=O)=O)c2)n1 | – | 1.26 µM (active)
9 | O=C1N=C(N2CCOCC2)S/C1=C\C=C/c1ccccc1 | – | 14.1 µM (active)
10 | CC(C)(O)C#Cc1ccc(C(=O)NCc2cccs2)s1 | – | 15.8 µM (active)
11 | CCOC(=O)CC1C(=O)NCCN1S(=O)(=O)c1ccc(Cl)c(Cl)c1 (stereo not given) | -0.861% | –
12 | O=C(CCCN1CCC(O)(c2cccc(C(F)(F)F)c2)CC1)c1ccc(F)cc1 | -9.09% | –
13 | O=C1Nc2cc(C(=O)N3CCOCC3)ccc2SC1N1CCOCC1 (stereo not given) | -4.43% | –
14 | O=S(=O)(NCCNC/C=C\c1ccc(Br)cc1)c1cccc2cnccc12 | – | 2 µM (active)
15 | COc1ccc(Oc2ncc3nc(-c4cccs4)c(=O)n(-c4ccccc4)c3n2)cc1 | – | 3.16 µM (active)
16 | Cc1noc(C)c1C(=O)N1CCC[C@@]2(CCN(Cc3nccs3)C2)C1 | -4.72% | –
17 | NS(=O)(=O)c1cccc2c1c([N+](=O)[O-])cc1nc(O)c(O)nc12 | -10.3% | –
18 | Cc1ccc(S(=O)(=O)Nc2ccc(=O)n(Cc3ccc(Cl)c(Cl)c3)c2)cc1 | – | 25.1 µM (active)
19 | CSc1nc2ccccc2cc1/C=C(\C#N)c1ccc(Cl)cc1Cl | – | 1.78 µM (active)
20 | O=[N+]([O-])c1ccc(/C=N/n2c(COc3ccccc3)n[nH]c2=S)cc1 | – | 2.82 µM (active)
21 | CC(=O)c1c(O)cc(=O)n(-c2ccccc2)c1-c1ccc(C)cc1 | 3.8% | –
22 | COc1ccc(COC(=O)N/N=C2/C[C@@H](O)[C@@H](O)[C@@H]3[C@@H]4C(=O)N(c5cccc(Oc6ccccc6)c5)C(=O)[C@H]4CC[C@@H]23)cc1 | -36.2% [at 11.4 µM] | –
23 | CCSc1nc2ccccc2n1C(=O)/C=C\c1ccc(OC)c(OC)c1 | – | 6.31 µM (active)
24 | NC(=O)/C(=N\O)c1ccccc1 | 2.26% | –
25 | Cc1ccc(SCc2[nH]nc3c2C(C(C)C)C(C#N)=C(N)O3)cc1 (stereo not given) | – | 12.6 µM (active)

Row | SMILES | activity, negative = inhibition | AC50
26 | CCc1nc(SCC(=O)N2CCCc3ccccc32)c2oc3ccccc3c2n1 | – | 1.26 µM (active)
27 | CCn1c(/C=C2/C(=O)N(C)c3ccccc32)nc2ccccc2c1=O | – | 1 µM (active)
28 | COc1cc(C=O)ccc1OCCCOc1ccccc1C(=O)O | -8.32% | –
29 | O=C(Cn1c(=O)n(Cc2ccco2)c(=O)c2c3c(sc21)CCCCC3)c1ccccc1 | – | 12.6 µM (active)
30 | CC1CCCC(NC(=O)C2CCN(S(=O)(=O)N3CCC4(CC3)OCCO4)CC2)C1C (stereo not given) | 0.237% | –
31 | O=C(NCCc1ccccn1)c1cc(C(=O)C2CCCCC2)c[nH]1 | – | 14.1 µM (active)
32 | Cc1ccc(NC(=S)NC2CCCC2)cc1 | – | 15.8 µM (active)
33 | Cc1cc(=O)c2c(O)c(O)ccc2o1 | – | 12.6 µM (active)
34 | CN(Cc1ccco1)c1ccnc(-c2ccccc2C(F)(F)F)n1 | – | 2.51 µM (active)
35 | CON1C(=O)C(=O)N(OC)C2CCCCC21 (stereo not given) | 14% | –
36 | Clc1ccc(Sc2ccc(/C=N/n3cnnc3)o2)cc1 | – | 14.1 µM (active)
37 | CCOC(=O)[C@H](CCc1ccccc1)N[C@@H](C)C(=O)N1CCC[C@H]1C(=O)O | -6.41% [at 25.6 µM] | –
38 | O=C(Oc1ccccc1)N1CCC[C@@]2(CCN(c3ncccn3)C2)C1 | – | 12.6 µM (active)
39 | CC1(C)Oc2cc(N)c([N+](=O)[O-])cc2O1 | – | 8.91 µM (active)
40 | CO/N=C/c1ccc(N2CCN(C(=O)c3ccc(Cl)cc3Cl)CC2)c([N+](=O)[O-])c1 | -16.1% | –
41 | COc1ccc(NC(=S)Nc2ncccc2C)c(OC)c1 | – | 1.12 µM (active)
42 | N#CCCn1c(=O)c(-c2ccccc2)nc2cnc(Oc3cccc(Cl)c3)nc21 | – | 2.51 µM (active)
43 | Cc1ccc(S(=O)(=O)N=Nc2c(O)[nH]c3cc(O)c(C(=O)O)cc23)cc1 | -15.8% [at 2.29 µM] | –
44 | FC(F)(F)c1cc(CN2CC3(CCNCC3)C2)cc(C(F)(F)F)c1 | -13.1% | –
45 | O=C(c1csnn1)N1CCC[C@@]2(CCN(c3ccccn3)C2)C1 | -10.2% | –
46 | CCOC(=O)c1sc(NS(=O)(=O)c2ccccc2)nc1C | -4.5% | –
47 | CS(=O)(=O)Nc1cccc(-c2cc(NCc3ccccc3)ncn2)c1 | – | 12.6 µM (active)
48 | O=C(Nc1nc2ccccc2n1CCN1CCCCC1)C1CCCCC1 | -14.4% | –
49 | CC(C)C(CCNC(=O)CC(Cc1ccccc1)c1ccco1)c1ccco1 (stereo not given) | -28.6% | –
50 | COc1ccc(C2CC(=O)c3cnc(Nc4cc(C)cc(C)c4)nc3C2)cc1 (stereo not given) | – | 14.1 µM (active)

Row | SMILES | activity, negative = inhibition | AC50
51 | Cc1noc(NS(=O)(=O)c2ccc(NC(=O)c3ccc(Br)o3)cc2)c1C | -26.3% | –
52 | O=C(CSc1nc2ccccc2s1)N1c2ccccc2Sc2ccccc21 | – | 0.708 µM (active)
53 | CCN1CCN(S(=O)(=O)c2ccc(Cl)c(C(=O)Nc3nnc(CC(C)C)s3)c2)CC1 | – | inactive
54 | CCCNC(=O)CSc1nc(-c2cccs2)cc(C(F)(F)F)n1 | – | 2.51 µM (active)
55 | O=c1c(-c2ccc(F)cc2)nc2cnc(N3CCOCC3)nc2n1Cc1cccs1 | – | 12.6 µM (active)
56 | FC(F)(F)c1ccccc1-c1nc(NCc2cccnc2)c2ccccc2n1 | – | 2 µM (active)
57 | CSc1c(-c2ccccc2)nc2ccc(Cl)cc2c1C(=O)O | 10.5% | –
58 | N=C(N)S[C@H]1c2ccccc2-c2cc([N+](=O)[O-])ccc21 | – | 0.158 µM (active)
59 | CCCC(CCC)C(=O)NNc1cc(=O)c2c(=O)n(C)c(=O)n(C)c2[nH]1 | -22.7% | –
60 | Cc1cc(C)cc(C(=N)c2ccccc2Cc2cccc3ccccc23)c1 | -5.4% [at 2.29 µM] | –
61 | CC1=C(C(=O)OCc2ccccc2)C(c2cccnc2)c2c(n(C)c(=O)n(C)c2=O)N1 (stereo not given) | -26.2% | –
62 | Cc1ccccc1-c1cncnc1Nc1ccc(F)cc1 | – | 10 µM (active)
63 | CC(C)(C)OC(=O)[C@H]([C@@H]1N[C@@H](C(=O)O)C(C)(C)S1)N1C(=O)c2ccccc2C1=O | -1.41% [at 2.29 µM] | –
64 | CN(C)CCCNc1c(C(=O)O)cnc2c1cnn2C | 3.5% | –
65 | COc1ccc(CCNC(=O)c2ccc3c(=O)n(Cc4ccco4)c(=S)[nH]c3c2)cc1OC | – | 25.1 µM (active)
66 | O=C(Nc1ccccc1N1CCN(C(=O)c2ccc(Cl)cc2)CC1)c1cc(Br)ccc1Cl | -26.3% | –
67 | C/C(=N\NC(=O)c1ccc(Cl)cc1)c1cccc(NC(=O)C(C)C)c1 | – | 3.55 µM (active)
68 | O=C(C1CCN(S(=O)(=O)N2CCOCC2)CC1)N1CCN(Cc2ccccc2)CC1 | 4.96% | –
69 | CN(C)Cc1ccccc1-c1cncnc1NC1CC1 | – | 15.8 µM (active)
70 | COc1cccc(C2=NOC(C(=O)Nc3ccc(OC)c(OC)c3)C2)c1 (stereo not given) | – | 10 µM (active)
71 | Cc1cc(C(C)(C)C)cc(CNC2CCCCC2)c1O | – | 3.16 µM (active)
72 | CC1=C(C#N)C(NC(=O)C2CCCCC2)(C(F)(F)F)C(=O)N1 (stereo not given) | -19.3% | –
73 | CC(=O)N1CCC2(CCCN(Cc3nccs3)C2)CC1 | -12.1% | –
74 | CCOC(=O)N/N=C1/C[C@@H](O)[C@@H](O)[C@@H]2[C@@H]3C(=O)N([C@@H](C)c4ccccc4)C(=O)[C@H]3CC[C@@H]12 | 3.79% [at 11.4 µM] | –
75 | CS(=O)(=O)N(CC(=O)O)Cc1ccccc1 | 4.38% [at 11.4 µM] | –

Row | SMILES | activity, negative = inhibition | AC50
76 | CC(=O)/C=C/c1ccc2ccccc2n1 | – | 2.51 µM (active)
77 | O=C(Oc1ccccc1)N1CCC2(CC1)CCN(c1ncccn1)CC2 | -11.2% | –
78 | CC(=O)Nc1ccc(OC[C@@H](O)CNC(C)C)cc1 | 6.78% [at 25.6 µM] | –
79 | Cc1cc(C)n(-c2cc(N3CCN(S(=O)(=O)c4ccc(C)c(C)c4)CC3)ccc2[N+](=O)[O-])n1 | 5.25% | –
80 | OC[C@@H](O)COc1cccc2ccccc12 | – | 0.631 µM (active)
81 | CCC(C)C1NC(=S)N(C2CCCCC2)C1=O (stereo not given) | -15.6% | –
82 | O=C(O)CSc1cc(C(F)(F)F)nc(-c2ccccn2)n1 | -5.99% | –
83 | CCOc1ccc(-c2nn(-c3ccccc3)cc2/C=C(\C#N)S(=O)(=O)c2ccccc2)cc1C | – | 1 µM (active)
84 | Cc1snc(SCC(=O)N/N=C(\N)COc2cccc(C(F)(F)F)c2)c1C#N | – | 12.6 µM (active)
85 | NNC(=O)c1ccc[n+](CCc2ccccc2)c1 | -20.6% [at 11.4 µM] | –
86 | CN(C)c1ncc2nc(-c3ccccc3)c(=O)n(C3CC3)c2n1 | – | 2.51 µM (active)
87 | CCCCOc1ccc(C(=O)N/C(=C\c2cccc([N+](=O)[O-])c2)C(=O)OCCC)cc1 | -18.3% | –
88 | COc1ccc(/C=C(\C#N)C(N)=O)c(OC)c1 | – | 1.58 µM (active)
89 | Cc1ccc(/C=C2\SC(=S)N(CCCC(=O)Nc3ccccn3)C2=O)cc1 | – | 10 µM (active)
90 | CNC(C)c1cc(OC)ccc1OC (stereo not given) | -6.45% | –
91 | Cn1c(=O)n(CCC(=O)O)c2ccccc21 | -19.4% | –
92 | COc1cc2c3cc1Oc1c(OC)c(OC)cc4c1[C@@H](Cc1ccc(O)c(c1)Oc1ccc(cc1)C[C@@H]3N(C)CC2)CN(C)C4 | -11.1% [at 11.4 µM] | –
93 | CCOc1ccc(/C(O)=C2/C(=O)C(=O)N(CCCn3ccnc3)C2c2cccs2)cc1Cl (stereo not given) | – | 15.8 µM (active)
94 | CCOC(=O)CCCc1c[nH]c2ccccc12 | – | 2.51 µM (active)
95 | Cc1ccc(CSc2nnc(-c3ccncc3)n2CC2CCCO2)cc1 (stereo not given) | -21.2% | –
96 | O=c1cc(N2CCN(c3ccccc3)CC2)[nH]c(=O)n1C1CCCCC1 | -14.4% | –
97 | Cn1cc(C(=O)c2cccc(Cl)c2Cl)cc1C(=O)O | 4.13% | –
98 | Nc1c(S(N)(=O)=O)cc(S(N)(=O)=O)cc1S(N)(=O)=O | -11.6% [at 11.4 µM] | –
99 | O=C(NCc1ccco1)c1nc2c(nnn2Cc2cccc(Cl)c2)c(=O)[nH]1 | -10.5% | –
100 | O=C(NC1CCCC1)c1cccnc1N1CCCCCC1 | – | 15.8 µM (active)
